For 35 compounds, growth results are on record in PubChem BioAssay (NCI).

The panel holds about 83,000 compounds, 20% with a hit somewhere; the sample as a whole holds those more often.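 For each line, cells grew in 96-well plates with the test compound present at a single concentration for 48 hours.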 A number with no mark means an inactive call. Calls of active or inactive are those of the source. Rule for the calls: active = growth percent below 10; inactive = the rest.

Common to all, as to assay: NCI-60 one-dose screen, 48 h (100 = growth as untreated, 0 = no growth, -100 = all killed)
Assay [1] has as its system BT-549 breast. To be noted: 10 µM unless noted.
In assay [2] the test system is MDA-MB-435 melanoma. To be noted: 10 µM unless noted.
Assay [3] deals with SW-620 colon. To be noted: 10 µM unless noted.
The test system of assay [4] is MCF7 breast. Conditions: 10 µM.
Assay [5] concerns HCT-116 colon. To be noted: 10 µM unless noted.
The test system of assay [6] is HCC-2998 colon. To be noted: 10 µM unless noted.
The test system of assay [7] is KM12 colon. To be noted: 10 µM unless noted.

Regarding `O=C(CSc1nc2ccccc2c(=O)n1-c1ccccc1)Nc1ccc(C(=O)/C=C/c2ccc(Cl)cc2)cc1`, the growth in assay [1] was 111%; in assay [2], 103%; in assay [3] it was 99.1%; in assay [4], 85.1%; in assay [5] it was 102%; in assay [6], 109%. In addition, the growth in assay [7] was 100%.
For the compound `COc1cccc2cc(N(C)c3nc(C)nc4ccsc34)ccc12`, the growth is 13.3% in assay [1]; -16.1% (active) in assay [2]; 22.3% in assay [3]; 16.9% in assay [4]; -0.926% (active) in assay [5]; 7.08% (active) in assay [6]. Further, in assay [7], the growth is -1.06% (active).
On to `O=S(=O)(c1ccccc1)n1cc2c(c1-c1ccccc1)CCc1sc(Nc3ccccc3)nc1-2`, for which the growth was 103% in assay [1]; 88% in assay [2]; 94.4% in assay [3]; 72.9% in assay [4]; 83.3% in assay [5]; 110% in assay [6]. Moreover, the growth in assay [7] was 82.7%.
On to `O=C1OC(c2ccccc2)(c2ccccc2)c2ccsc21`, for which the growth was 104% in assay [1]; 108% in assay [2]; 97.4% in assay [3]; 104% in assay [4]; 103% in assay [5]; 127% in assay [6]. The growth in assay [7] is 99.1%.
As to `O=C(Nc1ccc(Cl)cc1)N1CCN(c2ccc3nncn3n2)CC1`, the growth in assay [1] was 43.4%; in assay [2], -81.4% (active); in assay [3] it was -88% (active); in assay [4], -53.4% (active); in assay [5], -83.4% (active); in assay [6], -33.6% (active). For the same compound, the growth in assay [7] is -40.8% (active).
Consider `O=Nc1c(O)ccc2ccccc12.O=Nc1c(O)ccc2ccccc12.O=Nc1c([O-])ccc2ccccc12.[Fe+3]`, for which the growth is 103% in assay [1]; 109% in assay [2]; 97.3% in assay [3]; 89.2% in assay [4]; 97.1% in assay [5]; 113% in assay [6]. Besides, in assay [7], the growth is 116%.
For the compound `CNCCNc1nc2ccccc2c2c(=O)c3cccc(OC)c3sc12`, the growth is 73.1% in assay [1]; -72.7% (active) in assay [2]; -80.1% (active) in assay [3]; -67.5% (active) in assay [4]; -68.2% (active) in assay [5]; -52.3% (active) in assay [6]. Also, the growth in assay [7] was -47.9% (active).
In the case of `NS(=O)(=O)c1ccc(CCN=C=S)cc1`, the growth was 63.8% in assay [1]; 27.9% in assay [2]; -22.9% (active) in assay [3]; 2.99% (active) in assay [4]; 0.727% (active) in assay [5]; 81.1% in assay [6]. The growth in assay [7] was 8.37% (active).
For `COC(=O)C1(C)COP(=O)(Nc2ccc(OC)cc2)OC1` (stereo not given), the growth in assay [1] was 98.4%; in assay [2], 105%; in assay [3], 108%; in assay [4], 99.5%; in assay [5] it was 95.3%; in assay [6] it was 94.1%. The growth in assay [7] is 103%.
As for `C[C@@H](C(=O)NCCCC#Cc1cnc(Nc2ccc(C#N)cc2)nc1NC1CC1)N(C)C(=O)/C=C/CN(C)C`, the growth in assay [1] is 32.3%; in assay [2], 24.5%; in assay [3], 42.1%; in assay [4], 17.3%; in assay [5] it was 27.7%; in assay [6], 64.5%. For the same compound, the growth in assay [7] is 17.7%.
Regarding `COc1c(B(O)O)cccc1-c1nc2ccc3n[nH]c(F)c3c2c2c1CCCC2`, the growth in assay [1] was 5.08% (active); in assay [2], 88.3%; in assay [3] it was 59.7%; in assay [4], 61.5%; in assay [5], 43.9%; in assay [6], 116%. Also, in assay [7], the growth is 40.7%.
In the case of `O=C(Cn1cc(COc2ncnc3c2cnn3-c2ccccc2)nn1)Nc1cccc2ccccc12`, the growth was 99.5% in assay [1]; 94% in assay [2]; 99.1% in assay [3]; 85% in assay [4]; 102% in assay [5]; 104% in assay [6]. Moreover, the growth in assay [7] was 93.8%.
With `COc1ccccc1C(=O)O/N=C(\N)Cc1cccc2ccccc12`, the growth in assay [1] was 99.4%; in assay [2], 105%; in assay [3], 97.3%; in assay [4] it was 78.9%; in assay [5] it was 81.5%; in assay [6], 89.4%. Moreover, the growth in assay [7] was 87.9%.
As to `COc1cc(C=C2C(=O)N(C)C(=O)N(C)C2=O)cc(CN2CCCCC2)c1O`, the growth in assay [1] was 101%; in assay [2], 103%; in assay [3] it was 104%; in assay [4], 92.5%; in assay [5], 100%; in assay [6], 103%. For the same compound, the growth in assay [7] is 103%.
`O=C1/C=C/[C@@H](O)[C@@H]2C[C@@H](O)C[C@H]2/C=C/CCCCO1`: the growth in assay [1] was 45.3%; in assay [2], 23.5%; in assay [3], -33.7% (active); in assay [4], -48% (active); in assay [5], 0.136% (active); in assay [6], 6.82% (active). Moreover, the growth in assay [7] was -51.1% (active).
Turning to `O=C1c2ccc3c4c(ccc(c24)C(=O)N1CCCCO)C(=O)N(CCCCO)C3=O`, the growth in assay [1] was 63.5%; in assay [2], 3.2% (active); in assay [3] it was 10.6%; in assay [4] it was 28.2%; in assay [5] it was 28.4%; in assay [6], 97.2%. For the same compound, in assay [7], the growth was 95.3%.
Consider `COc1ccc(/C=C/C(=O)c2c(C)nc3ccccc3c2/C=C/c2ccccc2)c(OC)c1`, for which the growth in assay [1] was 89.2%; in assay [2] it was 88.9%; in assay [3], 80.5%; in assay [4] it was 62.6%; in assay [5] it was 51.5%; in assay [6], 92.1%. For the same compound, the growth in assay [7] was 87.4%.
For `CCOC(=O)C1=C(C)N=c2s/c(=C\c3ccccc3O)c(=O)n2C1c1ccc(OC)c2ccccc12` (stereo not given), the growth in assay [1] was 60.3%; in assay [2] it was -76.6% (active); in assay [3], -78.2% (active); in assay [4], -75.4% (active); in assay [5], 11.6%; in assay [6] it was -86.7% (active). Moreover, the growth in assay [7] is 8.88% (active).
For `O=c1c(-c2nc3ccccc3[nH]2)cc2ccccc2n1Cc1cn(Cc2ccc(F)cc2)nn1`, the growth was 22.4% in assay [1]; -37% (active) in assay [2]; 22.1% in assay [3]; 14.5% in assay [4]; -13.5% (active) in assay [5]; -14.5% (active) in assay [6]. Moreover, in assay [7], the growth is 9.74% (active).
With `COc1cc(NC(=O)CCSc2nc3ccccc3c(=O)n2Cc2ccccc2)cc(OC)c1OC`, the growth in assay [1] is 86%; in assay [2], 89.9%; in assay [3], 93.6%; in assay [4], 84.1%; in assay [5], 83.7%; in assay [6], 99.6%. Moreover, the growth in assay [7] was 87.1%.
Regarding `CC[C@H](C)[C@@H](C(=O)OC)n1cc(CNC(=O)[C@@H](Cc2ccccc2)NC(=O)OCc2ccccc2)nn1`, the growth in assay [1] was 106%; in assay [2] it was 99.9%; in assay [3] it was 102%; in assay [4], 97%; in assay [5], 102%; in assay [6], 104%. Moreover, the growth in assay [7] is 103%.
On to `COc1cc(C#N)cc2[nH]c(=O)oc12`, for which the growth is 97% in assay [1]; 97.9% in assay [2]; 101% in assay [3]; 101% in assay [4]; 102% in assay [5]; 105% in assay [6]. In addition, the growth in assay [7] is 101%.
Regarding `C[n+]1c2ccccc2nc2ccc(NCCO)cc21`, the growth in assay [1] is 105%; in assay [2], 98.4%; in assay [3], 96.6%; in assay [4], 84.8%; in assay [5] it was 94.2%; in assay [6] it was 116%. For the same compound, the growth in assay [7] is 92%.
As to `O=c1nc2sc3nc4ccccc4cc3cc-2s1`, the growth in assay [1] is 112%; in assay [2], 117%; in assay [3], 107%; in assay [4], 98.1%; in assay [5], 102%; in assay [6], 106%. In addition, the growth in assay [7] was 129%.
Regarding `C=C[C@@H]1CCC/C=C/[C@@H]2C[C@H](O)C[C@H]2[C@H](O)/C=C/C(=O)O1`, the growth in assay [1] is 40.6%; in assay [2], 12.9%; in assay [3], -15.9% (active); in assay [4] it was -14.8% (active); in assay [5] it was -0.456% (active); in assay [6], -23.3% (active). Further, in assay [7], the growth is -36.3% (active).
Turning to `O=c1cc(-c2ccccc2)oc2cc(OCc3cn(Cc4ccc(F)cc4)nn3)cc(OCc3cn(Cc4ccc(F)cc4)nn3)c12`, the growth in assay [1] is 18.8%; in assay [2], 40.9%; in assay [3] it was 60.3%; in assay [4], 53.3%; in assay [5] it was 18.2%; in assay [6], 74.1%. Besides, the growth in assay [7] is 43.3%.
With `COc1ccc(Cn2c(Br)c3c(c2Br)-c2nc(N)sc2CC3)cc1`, the growth is 51.4% in assay [1]; -40.6% (active) in assay [2]; 16% in assay [3]; 17.7% in assay [4]; 17.8% in assay [5]; 66.9% in assay [6]. Besides, in assay [7], the growth was 29.6%.
Regarding `Cc1cc(Nc2ccc(OCc3ccccc3)cc2)nc2cc(O)ccc12`, the growth in assay [1] is 69.7%; in assay [2] it was 65.6%; in assay [3] it was 11%; in assay [4] it was 39.3%; in assay [5] it was 30.6%; in assay [6], -34% (active). The growth in assay [7] was 45.6%.
Consider `O=C(/C=C/c1ccc(Cl)cc1)c1ccc(Nc2nc(NCCO)nc(N3CCOCC3)n2)cc1`, for which the growth in assay [1] was 85%; in assay [2] it was 77.9%; in assay [3], 50.4%; in assay [4], 9.73% (active); in assay [5] it was 18.6%; in assay [6], 99%. Besides, in assay [7], the growth was 28.5%.
As to `CN(C)/C=C1\SC(=Nc2ccc(Cl)cc2)NC1=O`, the growth in assay [1] was 104%; in assay [2] it was 104%; in assay [3] it was 99.9%; in assay [4] it was 91%; in assay [5] it was 104%; in assay [6], 104%. Moreover, the growth in assay [7] is 106%.
For `COc1cc(/C=C2\CCC/C(=C\c3cc(CN4CCOCC4)c(O)c(OC)c3)C2=O)cc(CN2CCOCC2)c1O`, the growth was 52.5% in assay [1]; 27.4% in assay [2]; 31.1% in assay [3]; 21.1% in assay [4]; 23.3% in assay [5]; 62.1% in assay [6]. Also, the growth in assay [7] is 9.12% (active).
`NCCOc1ccccc1/C=C1\c2ccccc2-c2ccc([N+](=O)[O-])cc21`: the growth in assay [1] was 84.8%; in assay [2] it was -53.8% (active); in assay [3], -82.4% (active); in assay [4], -60.9% (active); in assay [5], -95.3% (active); in assay [6], -53.3% (active). Moreover, the growth in assay [7] was -59.9% (active).
Turning to `O=C1N=c2ccccc2=C1c1sc(=Nc2ccccc2)n(Nc2ccccc2)c1O`, the growth in assay [1] is 106%; in assay [2], -23% (active); in assay [3] it was 108%; in assay [4], 103%; in assay [5], 104%; in assay [6], 116%. In assay [7], the growth was 103%.
For `O=c1c2cc(F)ccc2sc2c(NCCN3CCCC3)nc3ccccc3c12`, the growth in assay [1] was 86.7%; in assay [2], 23.2%; in assay [3], 19.1%; in assay [4], 30.4%; in assay [5] it was 39.1%; in assay [6] it was 30.9%. For the same compound, the growth in assay [7] is 39.5%.
Turning to `Cc1ccc(Nc2nc(N)c3ccccc3n2)cc1Cl`, the growth in assay [1] is 85.8%; in assay [2] it was 92.1%; in assay [3] it was 67.7%; in assay [4], 68.7%; in assay [5], 28.8%; in assay [6], 51.6%. The growth in assay [7] was 56%.
